Assay results: PMC8384837, “Expanding the binding specificity for RNA recognition by a PUF domain”

Target: PUM1 PUF domain R5-AVR (Homo sapiens, UniProt Q14671 828-1176, C1007A;R1008V;Q1011R)
Assay: yeast three-hybrid, YBZ-1, SC-Leu-His + 0.5 mM 3-AT, 4 days
Conditions: tags: N-Gal4 AD-HA kept; label: inside an RPR1-promoter hybrid RNA with tandem MS2 sites; ssRNA
Outline: (§1)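 The interaction score is the log change in how often each variant appears, from input to selection. Frequencies came from PCR-amplified, Illumina-sequenced repeat regions of Pumilio-1 PUF domain libraries grown in strain YBZ-1 (LexA–MS2 coat fusion, HIS3 reporter) alongside matching RNA elements. Input plates were SC-Leu and selection plates were SC-Leu-His + 0.5 mM 3-AT, each for four days, and the log2 calculation used a pseudocount of 1 where a variant was absent.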

Sequence | binding signal
GGCUAGAACUAGUGGAUCCCCCGGCGCCCGGCGGCUCGAGCCCGGGUAAGUGUCAAUAGUCUGCAUGCCGCCGGGCGCCAUGCCUGCAGGUCGACUCUAGAAAACAUG | 4.64 log2 enrichment (interaction score)
GGCUAGAACUAGUGGAUCCCCCGGCGCCCGGCGGCUCGAGCCCGGGUAAGUGUGAAUAGUCUGCAUGCCGCCGGGCGCCAUGCCUGCAGGUCGACUCUAGAAAACAUG | 0.2 log2 enrichment (interaction score)
GGCUAGAACUAGUGGAUCCCCCGGCGCCCGGCGGCUCGAGCCCGGGUAAGUGUAAAUAGUCUGCAUGCCGCCGGGCGCCAUGCCUGCAGGUCGACUCUAGAAAACAUG | 1.73 log2 enrichment (interaction score)

Target: PUM1 PUF domain R4-SNC (Homo sapiens, UniProt Q14671 828-1176, N971S;H972N;Q975C)
Assay: as above
Conditions: tags: N-Gal4 AD-HA kept; label: inside an RPR1-promoter hybrid RNA with tandem MS2 sites; ssRNA
Outline: as §1

Sequence | binding signal
GGCUAGAACUAGUGGAUCCCCCGGCGCCCGGCGGCUCGAGCCCGGGUAAGUGUAUAUAGUCUGCAUGCCGCCGGGCGCCAUGCCUGCAGGUCGACUCUAGAAAACAUG | 3.92 log2 enrichment (interaction score)
GGCUAGAACUAGUGGAUCCCCCGGCGCCCGGCGGCUCGAGCCCGGGUAAGUGUACAUAGUCUGCAUGCCGCCGGGCGCCAUGCCUGCAGGUCGACUCUAGAAAACAUG | 2.48 log2 enrichment (interaction score)
GGCUAGAACUAGUGGAUCCCCCGGCGCCCGGCGGCUCGAGCCCGGGUAAGUGUAAAUAGUCUGCAUGCCGCCGGGCGCCAUGCCUGCAGGUCGACUCUAGAAAACAUG | 2.78 log2 enrichment (interaction score)
